Screening data deposited in PubChem by Sanford-Burnham Center for Chemical Genomics.
Only some compounds are listed: those with a hit (about 2.6% of all), similar ones and a draw of the others.
PABP FP inh = PABP-poly(A) binding inhibition | PABP-poly(A) RNA binding, fluorescence polarization | inhibition, % at 35 µM | hit rate 1% among 290,000 | AID 2014;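 also: calls also rest on retests at 20 µM and on dose response follow-up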
CRFR2-BP antag = antagonists of CRF-binding protein/CRF-R2 receptor complex; inhibition, % at 11.8 µM; HEK293 CRF-R2/CRF-BP, CRF-induced calcium fluorescence; hit rate 0.59% among 350,000;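 active = inhibition of the ligand-induced calcium signal above about 50% at the single tested concentration, limit read from the data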
PHOSPHO1 inh = PHOSPHO1 (human) inhibition; Q8TCT1; recombinant PHOSPHO1, absorbance phosphatase assay; inhibition, % at 13.3 µM; hit rate 1.1% among 290,000; AID 1565; in the data active = inhibition above about 60%
Target sequence (Q8TCT1 whole entry, looked up): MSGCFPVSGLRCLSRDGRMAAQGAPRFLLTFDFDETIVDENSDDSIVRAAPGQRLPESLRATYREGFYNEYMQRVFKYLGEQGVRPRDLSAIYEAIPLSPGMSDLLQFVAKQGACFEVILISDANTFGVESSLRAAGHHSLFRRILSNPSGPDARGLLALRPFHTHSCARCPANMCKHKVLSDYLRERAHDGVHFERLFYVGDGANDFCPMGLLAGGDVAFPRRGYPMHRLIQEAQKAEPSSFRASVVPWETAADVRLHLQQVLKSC
eIF4H FP inh = inhibitors of RNA binding by human eIF4H; eIF4H fluorescence polarization binding assay; inhibition, % at 35 µM; hit rate 0.94% among 290,000; AID 2012;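 also: calls also rest on retests at 20 µM and on dose response follow-up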
MLLE-PAM2 inh = blocks PAM2 peptide binding to the PABP1 MLLE domain. P11940. GST-MLLE / FITC-PAM2 fluorescence polarization. inhibition, % at 20 µM. hit rate 0.36% among 360,000; in the data active = inhibition above about 35%, passing the limit was not always enough;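 also: plate controls were DMSO wells with GST-MLLE for no effect and wells lacking GST-MLLE protein for full effect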
The depositor's hits bear a star; ? = inconclusive; . = no result shown. Unless noted, no rule for the calls is given here.

SMILES | PABP FP inh | CRFR2-BP antag | PHOSPHO1 inh | eIF4H FP inh | MLLE-PAM2 inh
CN(C)c1ncc(C2=C(Cl)C(=O)C(N3CCCC3)=C(Cl)C2=O)s1 | . | 3 | . | . | 41*
Cc1ccc2c(C)c(C(=O)N3CCC(C(N)=O)(N4CCCCC4)CC3)oc2c1C | . | 8 | . | . | 4
CN1C(=S)SC(N(O)C(=O)Nc2cccc3ccccc23)C1(C)C (centres undefined) | 9 | 9 | 63* | 5 | -12
COc1ccc(S(=O)(=O)N2CCC(C(=O)N[C@@H](C)C(=O)NCc3ccc(F)cc3)CC2)cc1 | 4 | 1 | 37 | -4 | 11
Fc1ccc(NCc2cccnc2)cc1F | ? | 4 | 52 | ? | 48*
CC(C)(C)c1ccc(CC(=O)N2CCC2(C)C(=O)NS(=O)(=O)c2ccc(Cl)s2)cc1 (centres undefined) | . | . | . | . | 11
CCN(CC)S(=O)(=O)c1cc(OC)c(Cl)cc1Cl | -5 | 7 | -4 | -4 | -1
CCOC(=O)N1CCC(NC(=O)CCC(=O)N2CCOc3ccccc32)CC1 | -16 | 5 | 22 | -14 | 2
CC(=O)N(C(C)=O)c1cccc(N(Cc2ccccc2)Cc2ccccc2)c1 | . | 54* | . | . | -17
COc1ccc(-n2ncc(C(C)NS(=O)(=O)c3cc(C)sc3C)c2C)cc1 (centres undefined) | . | 51* | . | . | 4
CCCNC(=O)C1(C)CCN(C(=O)c2ccc(OC)cc2OC)C1 (centres undefined) | . | . | . | . | -14
C#CCN(C(=O)Nc1ccccc1)c1ccccc1 | 59* | -13 | 3 | 3.2* | 8
Cc1cc(Nc2ccc(Cl)cc2)nc(N)n1 | 2 | -14 | 29 | 6 | 10
OC(c1cccc(Cl)c1)c1ncc(-c2cccc3ccccc23)[nH]1 (centres undefined) | . | . | . | . | 1
O=C(/C=C/c1ccco1)NC(=S)Nc1ccc(C(=O)O)cc1 | 79* | 2 | 31 | 97* | 14
CN(Cc1ccc(F)cc1)C(=O)C(c1ccccc1)c1ccccc1 | 5 | 8 | 12 | -14 | 1
C/C(=N/NS(=O)(=O)c1ccc(Br)cc1)c1ccc(NC(=O)c2ccc(C)o2)cc1 | 2 | -28 | 74* | 3 | -7
CC(CS(=O)(=O)c1ccc2c(c1)NC(=O)CS2)C(=O)NCc1ccccc1Cl (centres undefined) | 25* | 13 | 48 | 67 | -28
C/C(=N\NC(=O)c1cccc(Cl)c1)C1C(=O)c2ccccc2C1=O | 1 | 85* | -4 | 5 | 0
O=C(NC1=NCCS1)c1csc2ccccc12 | -8 | -22 | 1 | -4 | 36*
COc1ccc(S(=O)(=O)N2CCCCCC2)cc1NC(=O)CN1C(=O)CNC1=O | . | 19 | . | . | -28
CCn1c2ccccc2c2nnc(SCc3ccccc3)nc21 | -24 | 3 | -6 | -4 | 1
CCCc1c(C)[nH]c2ccc(NC(C)=O)cc2c1=O | 0 | 11 | 12 | -5 | 6
Cc1nc(NS(=O)(=O)c2ccccc2)sc1NC(=O)OC(C)C | -3 | -9 | -15 | -3 | 39*
CCOc1ccc(N=Nc2c(=O)[nH]n3c(=O)c4c([nH]c23)CCCC4)cc1 | -11 | 51* | -10 | 36 | 14
SMILES | PABP FP inh | CRFR2-BP antag | PHOSPHO1 inh | eIF4H FP inh | MLLE-PAM2 inh
CC(C)(C(N)=O)N1CCN(c2ncc(C(F)(F)F)cc2Cl)CC1 | -1 | -16 | 4 | -5 | 1
CCN1c2ccccc2N(C)C1(C)c1ccccc1 (centres undefined) | 6.9* | -69 | -11 | 84* | 24
COC(=O)c1[nH]c2ccccc2c1NC(=O)C(C)N1CCOCC1 (centres undefined) | -5 | -5 | -4 | 1 | -15
CCN(CC)N=Nc1[nH]nc2nc(C)cc(C)c12 | 5 | -1 | 69* | 11 | -15
CCCCN(CCCNC(=O)c1ccc2c(c1)NC(=O)CN2C)c1ccccc1 | . | 6 | . | . | -24
C=CCn1c(SCC(C)=O)nc2scc(-c3ccco3)c2c1=O | 44* | 8 | -9 | 67* | -3
CCCc1cc(=O)oc2c(CNc3ccc(OCC)cc3)c(O)ccc12 | 39* | 2 | 38 | 76 | -37
CCCCNCc1cc(OCC)c(OCC)cc1Br | -15 | 4 | 45 | -6 | 3
CSc1nc(SCC(=O)O)c2sc3nc(-c4ccccc4)c4c(c3c2n1)CCC4 | 62* | 16 | -44 | 71* | 10
CCOC(=O)c1cc(-c2ccc(/C=C3/C(=O)NC(=O)C(C#N)=C3C)o2)ccc1Cl | 87* | -26 | 3 | ? | 18
O=[N+]([O-])c1ccc(N/N=C/c2ccc(O)c(O)c2O)c(S(=O)(=O)N2CCOCC2)c1 | 30* | -11 | 44 | 90 | -14
C=CC[C@H]1C=C[C@@H](C(C(=O)OC)C(=O)OC)CN1C(C)=O | . | 11 | . | . | 3
